Laboratory results taken from PubChem BioAssay (EPA / NIEHS).
Where “and” joins values, the source holds several entries; their conditions need not be identical. Equal entries are not always repeated. A structure can be active in one record and inactive in another. Calls of active or inactive are those of the source. How the source made its calls: active means hit-call score of the fitted dose curve at least 0.9, where 1 is the maximum; inactive means score below 0.9.

Columns and labels:
[1] = read-out: Macrophage colony-stimulating factor (MCSF), CSF1 (gene 1435); experiment: BSK_hDFCGF_MCSF: BioMAP Diversity Plus: hDFCGF Assay for Macrophage colony-stimulating factor (MCSF) Biomarker Activity (AID 2283060); conditions: primary human foreskin fibroblasts; actives raise or lower the signal
Outline: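 M-CSF levels, determined by ELISA, are taken at 24 h after dosing human skin fibroblasts. Responses in either direction are fitted with DMSO serving as the baseline.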

[2] = BSK_hDFCGF_SRB: Viability Assessment in the BioMAP Diversity Plus: hDFCGF Assay (AID 2283061); conditions: primary human foreskin fibroblasts;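 further: cells exposed to compound for 24 h before the read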
Outline: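 Cells were dosed with test chemical, cultured 24 h, fixed with 10% TCA, then stained with 0.1% SRB and read at 560 nm. The fibroblasts were human foreskin primary cells, and DMSO served as baseline.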

[3] = read-out: TIMP metallopeptidase inhibitor 1 (TIMP1), TIMP1 (gene 7076); experiment: BSK_hDFCGF_TIMP1: BioMAP Diversity Plus: hDFCGF Assay for TIMP metallopeptidase inhibitor 1 (TIMP1) Biomarker Activity (AID 2283062); conditions: primary human foreskin fibroblasts; actives raise or lower the signal
Outline: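 Fibroblasts from human foreskin are treated with test chemical and harvested at 24 h. TIMP-1 is quantified by ELISA, and gain or loss of signal is scored against DMSO.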

[4] = read-out: Monokine induced gamma interferon (MIG), CXCL9 (gene 4283); experiment: BSK_hDFCGF_MIG: BioMAP Diversity Plus: hDFCGF Assay for Monokine induced gamma interferon (MIG) Biomarker Activity (AID 2283063); conditions: primary human foreskin fibroblasts; actives raise or lower the signal
Outline: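 MIG signal, determined by ELISA, reflects 24 h chemical exposure of human skin primary fibroblasts. DMSO serves as negative control and baseline.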

[5] = read-out: Matrix Metallopeptidase 1 (MMP1), MMP1 (gene 4312); experiment: BSK_hDFCGF_MMP1: BioMAP Diversity Plus: hDFCGF Assay for Matrix Metallopeptidase 1 (MMP1) Biomarker Activity (AID 2283064); conditions: primary human foreskin fibroblasts; actives raise or lower the signal
Outline: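 Primary human foreskin fibroblasts exposed to chemicals for 24 h; MMP1 measured by ELISA. Cytotoxicity tracked by SRB staining in parallel cultures; bidirectional fit relative to DMSO.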

[6] = read-out: Vascular cell adhesion molecule 1 (VCAM1), VCAM1 (gene 7412); experiment: BSK_hDFCGF_VCAM1: BioMAP Diversity Plus: hDFCGF Assay for Vascular cell adhesion molecule 1 (VCAM1) Biomarker Activity (AID 2283065); conditions: primary human foreskin fibroblasts; actives raise or lower the signal;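 on AC50: VCAM-1 protein level quantified by ELISA after 24 h chemical exposure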
Outline: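 Cells are dosed, cultured for 24 h, then VCAM-1 is quantified by ELISA; signal increases and decreases are both fitted relative to DMSO.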

[7] = read-out: Plasminogen activator inhibitor-1 (PAI1), SERPINE1 (gene 5054); experiment: BSK_hDFCGF_PAI1: BioMAP Diversity Plus: hDFCGF Assay for Plasminogen activator inhibitor-1 (PAI1) Biomarker Activity (AID 2283066); conditions: primary human foreskin fibroblasts; actives raise or lower the signal
Outline: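 Human foreskin fibroblasts in the hDFCGF system were dosed with compound for 24 h; PAI-1 was quantified by ELISA. Bidirectional curve fitting used DMSO as negative control and baseline.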

[8] = read-out: Intercellular Adhesion Molecule 1 (ICAM1), ICAM1 (gene 3383); experiment: BSK_KF3CT_ICAM1: BioMAP Diversity Plus: KF3CT Assay for Intercellular Adhesion Molecule 1 (ICAM1) Biomarker Activity (AID 2283067); conditions: primary human keratinocytes with fibroblasts; actives raise or lower the signal
Outline: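 Dose the keratinocyte/fibroblast co-culture, wait 24 h, measure ICAM-1 by ELISA, then fit increases or decreases against DMSO. Cytotoxicity is checked in parallel cultures by SRB total-protein staining.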

[9] = read-out: Interferon-gamma inducible Protein 10 (IP10), CXCL10 (gene 3627); experiment: BSK_KF3CT_IP10: BioMAP Diversity Plus: KF3CT Assay for Interferon-gamma inducible Protein 10 (IP10) Biomarker Activity (AID 2283068); conditions: primary human keratinocytes with fibroblasts; actives raise or lower the signal
Outline: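 KF3CT co-culture (keratinocytes + foreskin fibroblasts), 24 h compound, IP-10 by ELISA; bidirectional fit vs DMSO baseline.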

[10] = BSK_KF3CT_SRB: Viability Assessment in the BioMAP Diversity Plus: KF3CT Assay (AID 2283069); conditions: primary human keratinocytes with fibroblasts;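 further: fitted for both signal gain and loss against DMSO baseline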
Outline: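 Human keratinocyte and foreskin fibroblast co-culture exposed to chemical for 24 h. Total protein measured in parallel cultures by 0.1% sulforhodamine B staining after 10% TCA fixation, read at 560 nm; bidirectional fit relative to DMSO.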

[11] = read-out: Interleukin-1 alpha (IL1a), IL1A (gene 3552); experiment: BSK_KF3CT_IL1a: BioMAP Diversity Plus: KF3CT Assay for Interleukin-1 alpha (IL1a) Biomarker Activity (AID 2283070); conditions: primary human keratinocytes with fibroblasts; actives raise or lower the signal
Outline: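 Primary human keratinocyte plus foreskin fibroblast co-culture, dosed and measured at 24 h in 96-well plates. IL-1a level quantified by ELISA; bidirectional fit relative to DMSO.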

[12] = read-out: Transforming growth factor beta 1 (TGFb1), TGFB1 (gene 7040); experiment: BSK_KF3CT_TGFb1: BioMAP Diversity Plus: KF3CT Assay for Transforming growth factor beta 1 (TGFb1) Biomarker Activity (AID 2283072); conditions: primary human keratinocytes with fibroblasts; actives raise or lower the signal
Outline: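 Human keratinocyte plus foreskin fibroblast primary co-culture, dosed with chemical for 24 h. TGF-b1 quantified by ELISA. Activity fitted bidirectionally against DMSO negative control as baseline.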

[13] = read-out: C-C motif chemokine 2 (Homo sapiens) (UniProt P13500); experiment: BSK_KF3CT_MCP1: BioMAP Diversity Plus: KF3CT Assay for Monocyte Chemoattractant Protein 1 (MCP1/CCL2) Biomarker Activity (AID 2283073); conditions: primary human keratinocytes with fibroblasts; actives raise or lower the signal
Outline: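 Keratinocytes and foreskin fibroblasts were co-cultured, dosed with chemical, and sampled 24 h later. MCP-1 was quantified by ELISA, and the endpoint was analyzed with bidirectional fitting using DMSO as negative control.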

[14] = read-out: Matrix Metallopeptidase 9 (MMP9), MMP9 (gene 4318); experiment: BSK_KF3CT_MMP9: BioMAP Diversity Plus: KF3CT Assay for Matrix Metallopeptidase 9 (MMP9) Biomarker Activity (AID 2283074); conditions: primary human keratinocytes with fibroblasts; actives raise or lower the signal;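 on AC50: MMP9 protein level quantified by ELISA in the co-culture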
Outline: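 Human keratinocyte and foreskin fibroblast co-culture exposed to chemicals for 24 h; MMP9 biomarker measured by ELISA, bidirectional fitting relative to DMSO; cytotoxicity tracked by SRB total protein staining in parallel cultures.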

[15] = read-out: urokinase plasminogen activator (uPA), PLAU (gene 5328); experiment: BSK_KF3CT_uPA: BioMAP Diversity Plus: KF3CT Assay for urokinase plasminogen activator (uPA) Biomarker Activity (AID 2283075); conditions: primary human keratinocytes with fibroblasts; actives raise or lower the signal
Outline: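 Primary human keratinocyte/foreskin fibroblast co-culture exposed to chemical; uPA measured by ELISA at 24 h. Bidirectional fit versus DMSO, with parallel SRB total-protein staining for cytotoxicity.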

CD40, CD40 (gene 958) = experiment: BSK_LPS_CD40: BioMAP Diversity Plus: LPS Assay for CD40 Biomarker Activity (AID 2283076); conditions: primary human HUVEC with PBMC; actives raise or lower the signal
Outline: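 CD40 signal, measured by ELISA, is fitted in both directions relative to DMSO vehicle. The system is an LPS-driven human vascular primary co-culture of endothelial cells and PBMC, sampled 24 h after compound addition.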

[16] = read-out: Interleukin-8 (IL8), CXCL8 (gene 3576); experiment: BSK_LPS_IL8: BioMAP Diversity Plus: LPS Assay for Interleukin-8 (IL8) Biomarker Activity (AID 2283078); conditions: primary human HUVEC with PBMC; actives raise or lower the signal
Outline: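 Endothelial cells and PBMC from human donors are co-cultured, treated with chemicals and LPS, then assayed for IL-8 by ELISA after 24 h. Parallel SRB staining (0.1% SRB after 10% TCA fixation, 560 nm) flags cytotoxicity.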

[17] = BSK_LPS_SRB: Viability Assessment in the BioMAP Diversity Plus: LPS Assay (AID 2283079); conditions: primary human HUVEC with PBMC;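 further: total protein by sulforhodamine B absorbance as a cytotoxicity measure; measured one day after compound addition; fitted in both directions against DMSO so loss or gain of signal counts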
Outline: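 Overt cytotoxicity was gauged by sulforhodamine B total-protein staining in a primary human vascular endothelial and mononuclear cell co-culture 24 h post-dosing. Activity was fitted in both directions relative to DMSO.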

[18] = read-out: E-selectin (Homo sapiens) (UniProt P16581); experiment: BSK_LPS_Eselectin: BioMAP Diversity Plus: LPS Assay for Eselectin Biomarker Activity (AID 2283077); conditions: primary human HUVEC with PBMC; actives raise or lower the signal
Outline: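 Signal of E-selectin, detected by ELISA, served as the endpoint; cells were umbilical vein endothelium with PBMC, read 24 h after treatment. DMSO defined baseline, and both increases and decreases were fitted.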

[19] = read-out: TIMP metallopeptidase inhibitor 2 (TIMP2), TIMP2 (gene 7077); experiment: BSK_KF3CT_TIMP2: BioMAP Diversity Plus: KF3CT Assay for TIMP metallopeptidase inhibitor 2 (TIMP2) Biomarker Activity (AID 2283071); conditions: primary human keratinocytes with fibroblasts; actives raise or lower the signal
Outline: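 Human primary keratinocyte/foreskin fibroblast co-culture dosed with chemical and sampled at 24 h. TIMP-2 levels quantified by ELISA; bidirectional fitting against DMSO negative control as baseline.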

Measured: AC50

Sequence of E-selectin (Homo sapiens) (P16581 whole entry, looked up): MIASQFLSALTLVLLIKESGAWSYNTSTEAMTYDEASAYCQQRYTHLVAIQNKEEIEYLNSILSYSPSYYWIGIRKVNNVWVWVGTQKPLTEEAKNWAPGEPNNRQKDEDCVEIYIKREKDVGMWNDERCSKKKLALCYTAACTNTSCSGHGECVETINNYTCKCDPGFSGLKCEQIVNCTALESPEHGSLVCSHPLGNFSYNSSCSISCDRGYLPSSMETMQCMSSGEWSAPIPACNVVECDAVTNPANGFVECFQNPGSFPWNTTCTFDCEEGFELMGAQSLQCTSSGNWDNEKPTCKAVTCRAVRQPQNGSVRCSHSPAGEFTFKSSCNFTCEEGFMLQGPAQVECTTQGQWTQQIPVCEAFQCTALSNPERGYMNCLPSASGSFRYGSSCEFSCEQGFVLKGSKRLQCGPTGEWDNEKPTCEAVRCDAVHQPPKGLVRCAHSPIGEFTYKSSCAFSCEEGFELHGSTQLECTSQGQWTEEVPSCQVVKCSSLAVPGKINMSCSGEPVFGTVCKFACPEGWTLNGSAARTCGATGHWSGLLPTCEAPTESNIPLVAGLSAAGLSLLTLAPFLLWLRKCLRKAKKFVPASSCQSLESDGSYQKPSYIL

CN(C)C(=O)Cl
not listed: [18] | [19]
inactive: all other assays above

CC(C)Nc1ccc(Nc2ccccc2)cc1
active: [1] 6.38 µM | [2] 6.01 µM | [3] 6.56 µM | [4] 6.46 µM | [5] 11.4 µM | [6] 2.21 µM | [7] 7.9 µM | [8] 20 µM | [9] 32.7 µM | [11] 24.4 µM | [12] 17.3 µM | [13] 33.3 µM | [14] 20 µM | [15] 31.6 µM | CD40, CD40 (gene 958) 14 µM | [18] 12.9 µM | [16] 20 µM | [17] 15.8 µM

CC(Cc1ccc(OCC(=O)O)cc1)NCC(O)c1csc(C(F)(F)F)n1 (configuration not stated)
not listed: [9]
inactive: all other assays above

OCC(F)(F)OC(F)(F)C(F)(F)OC(F)(F)C(F)(F)OC(F)(F)F
active: [4] 16 µM and 14.7 µM | [6] 19.3 µM | [8] 48.3 µM and 46.3 µM | [10] 48.3 µM and 48.1 µM | [11] 41.4 µM and 44.4 µM | [19] 51.7 µM and 45 µM | [13] 49.3 µM and 22.2 µM | [14] 54.1 µM and 51.6 µM | [15] 45.7 µM and 45.1 µM | CD40, CD40 (gene 958) 41 µM | [16] 47.4 µM and 51.8 µM
inactive: [1] | [2] | [3] | [5] | [6] | [7] | CD40, CD40 (gene 958) | [17]

O=P(OCC(Br)CBr)(OCC(Br)CBr)OCC(Br)CBr (configuration not stated)
active: [9] 26.2 µM | [14] 21.1 µM
not listed: [18]
inactive: all other assays above

O=[N+]([O-])c1ccccc1
not listed: [13]
inactive: all other assays above

Cc1ccc([N+](=O)[O-])cc1C
inactive: all assays above
